High-throughput results from PubChem.
The list is not random: actives were taken first. Their share in the collection is about 12%.
G9a block – blocks human histone lysine methyltransferase G9a; 350,000 compounds, 8.8% hits; G9a H3K9 monomethylation, AlphaScreen, 2 h; Q96KQ7; AID 504332; Potency, µM (series often up to 102 µM), for the others: at the top dose activity, negative = inhibition, usual class: inhibitors; note: % is set by controls: 0 for no effect and ±100 for the full control effect; nearly all actives have a fitted effect of over 75% in size
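Quantitative HTS format: methyltransferase activity on a biotin-tagged H3K9 peptide is measured by AlphaScreen, using a rabbit anti-monomethyl-H3K9 antibody with streptavidin donor and anti-IgG acceptor beads. Final levels are 20 nM enzyme, 500 nM peptide, 20 uM SAM; 2 h RT.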
HP1b binding inh – blocks HP1-beta chromodomain binding to methylated histone tails; AID 540317; Potency, µM (series often up to 114 µM), for inactives: at the highest dose activity change, negative = inhibition, hits mostly inhibitors; AlphaScreen HP1-beta / biotin-H3K9me3 peptide binding; 390,000 compounds, 0.56% hits; note: nearly all actives have a fitted effect of over 70% in size
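HP1-beta protein (50 nM final) preincubated 30 min at room temperature with biotinylated H3(1-18)K9me3 peptide (50 nM) in PBS pH 7.4, 0.01% Tween-20, then compound added for 30 min. AlphaScreen streptavidin donor/nickel chelate acceptor beads (10 ug/mL final), 30 min dark, luminescence read.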
BAZ2B inh – inhibitors of human BAZ2B bromodomain. AlphaScreen BAZ2B-H3K14Ac peptide displacement. Potency, µM (titrated, usually from 114 µM), inactives show top-dose activity change, negative = inhibition, most hits filed as inhibitors. Q9UIF8. 360,000 compounds, 4.4% hits; note: % is set by controls: 0 for no effect and ±100 for the full control effect; nearly all actives have a fitted effect of over 60% in size
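Multi-concentration screen (max 110 uM) measuring displacement of acetylated histone H3 peptide from BAZ2B by AlphaScreen, using 50 nM protein, 50 nM peptide and 10 ug/mL streptavidin donor plus Ni-chelate acceptor beads.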
Sfp inh – inhibitors of Bacillus subtilis Sfp phosphopantetheinyl transferase. Potency, µM, inactives show largest response in the series, negative = inhibition, usual class: inhibitors. 310,000 compounds, 3.5% hits. Q9F4F7. Biochemical Sfp PPTase activity, qHTS. AID 1490;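 note: the enzyme is Sfp with the accession as filed and its product quenches rhodamine fluorescence; 0% = enzyme reaction without inhibitor and -100% = no enzyme wells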
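Fluorescence-quenching assay with 15 nM Sfp, 5 uM rhodamine-CoA and 12.5 uM BHQ-2-labelled ybbR peptide in pH 7.6 Hepes/MgCl2 buffer. Enzyme was pre-incubated with compound for 15 min at room temperature. Rate was taken from the 30-min fluorescence change (525/598 nm).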
PLK1 PBD inh – PLK1 (human) polo-box domain binding inhibition; Plk1 PBD binding of FITC phosphopeptide, fluorescence polarization; Potency, µM, inactives show max response, negative = inhibition, usual class: inhibitors; 360,000 compounds, 2.8% hits; AID 720504; note: series mostly up to about 57 µM; % is set by controls: 0 for no effect and ±100 for the full control effect; nearly all actives have a fitted effect of over 65% in size
Target sequence (P53350 whole entry, looked up, the tested form may be a part): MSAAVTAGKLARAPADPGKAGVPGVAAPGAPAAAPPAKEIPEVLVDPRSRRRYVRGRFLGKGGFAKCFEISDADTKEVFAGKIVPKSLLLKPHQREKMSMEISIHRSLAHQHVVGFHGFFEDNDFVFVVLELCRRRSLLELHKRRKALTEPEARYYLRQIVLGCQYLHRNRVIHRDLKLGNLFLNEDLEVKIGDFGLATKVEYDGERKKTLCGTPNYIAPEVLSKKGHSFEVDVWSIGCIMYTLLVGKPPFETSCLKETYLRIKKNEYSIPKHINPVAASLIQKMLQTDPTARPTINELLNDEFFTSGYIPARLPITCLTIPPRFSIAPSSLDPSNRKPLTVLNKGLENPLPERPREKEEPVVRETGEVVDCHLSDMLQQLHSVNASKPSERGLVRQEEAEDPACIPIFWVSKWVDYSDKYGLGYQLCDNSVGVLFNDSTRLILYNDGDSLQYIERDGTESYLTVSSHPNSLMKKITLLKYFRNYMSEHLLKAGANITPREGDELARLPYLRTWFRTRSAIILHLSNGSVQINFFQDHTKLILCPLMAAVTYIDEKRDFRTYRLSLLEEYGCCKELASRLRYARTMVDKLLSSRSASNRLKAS
JMJD2A Tudor – inhibitors of human JMJD2A Tudor domain | O75164 | AlphaScreen JMJD2A-Tudor / H3K4me3 peptide binding | Potency, µM (titrated, usually from 114 µM), for the others: at the top dose activity change, negative = inhibition, hits mostly inhibitors | 390,000 compounds, 4.4% hits; note: % is set by controls: 0 for no effect and ±100 for the full control effect; nearly all actives have a fitted effect of over 50% in size
An asterisk follows results filed as active; ? = inconclusive; nt = not tested or not shown; [ ] = remark or other dose. Calls come from the whole dose curve; as a rule, active = well fitted curve in the direction sought with a large enough effect; inconclusive = small, poorly fitted or top-dose-only effect, or another doubt; inactive = no such curve, though single readings can be large; an effect the other way counts as inactive or inconclusive. Potency is the fitted concentration of half-maximal effect.

SMILES | G9a block | HP1b binding inh | BAZ2B inh | Sfp inh | PLK1 PBD inh | JMJD2A Tudor
O=C(CSc1nnc(-c2ccccc2F)o1)NC(=O)Cc1ccccc1 | 2%[2.33 µM] | 43% | -12% | nt | 2% | 2%
Cc1ccc(Cl)cc1NC(=O)c1cc(-c2ccc3c(c2)OCCO3)on1 | 4%[59 µM] | 42% | -1% | nt | nt | 9%
CCC/C=C1\CCCOC(C(=O)NCc2ccc(C)o2)(C(F)(F)F)C1 (centres undefined) | nt | 33% | nt | 50µM* | nt | -10%
c1ccc(CN2CCN(CCOCCOc3ccc4c(c3)CCC4)CC2)cc1 | nt | ? | ? | 8% | 8% | 0.79µM*
CC[C@@H]1Cn2c(c3nc(-c4ccccc4)nc-3n(C)c2=O)N1 | nt | nt | nt | 8% | nt | nt
O=C(NCCN1CCNCC1)c1ccccn1 | 45µM* | 17% | ? | ? | 0% | 1.1µM*
CCOC(=O)c1c(SCc2ccccc2)n[nH]c1N | 8% | 23% | -12% | 10% | -4% | -33%
Cc1cc(C)nc(NS(=O)(=O)c2ccc(NS(=O)(=O)c3ccccc3)cc2)n1 | 5% | 22% | ? | 5% | -1% | 5%
C=CC[C@@H]1[C@H](O)CC[C@@]2(C)[C@H]1CC[C@@H]1[C@@H]2CC[C@]2(C)C([C@H](C)CCCC(C)C)CC[C@@H]12 (some centres undefined) | 38%[59 µM] | nt | nt | 9% | nt | nt
CCCCc1cc(=O)oc2c(C)c(OCC(=O)N3CCC(C(=O)O)(c4ccccc4)CC3)ccc12 | 3.2µM* | 2% | -26% | 6% | -3% | -22%
Cc1oc2cc(O)ccc2c(=O)c1Oc1ccccc1 | nt | -3% | 4% | 0% | 3µM* | ?
S=C(NNC(=S)Nc1ccccc1)Nc1ccccc1 | 0.35µM* | ? | -35% | 50µM* | ? | -33%
Cc1nn(CC(=O)Nc2ccccc2)c(=O)c2ccccc12 | 2%[59 µM] | 10% | 10% | 5% | 2% | -9%
CCc1nnc(NS(=O)(=O)c2ccc(NC(=O)OC)cc2)s1 | 18µM* | 70% | -24% | -14% | -28% | -1%
O=C(Nc1cccc(C(=O)O)c1)/C(=C\c1ccc2c(c1)OCO2)NC(=O)c1ccc(Br)o1 | -42% | 0% | -15% | -2% | ? | -25%
Cc1cc(-c2cn3ccccc3n2)c(C)n1-c1ccccc1 | 50µM* | ? | ? | -11% | -14% | 56µM*
CCN1C(=O)C(Cc2nc3ccccc3c(=O)n2-c2cccc(C)c2)c2ccccc21 (centres undefined) | ? | -8% | ? | nt | nt | ?
COc1ccccc1NC(=O)COC(=O)/C=C/c1ccc2c(c1)OCO2 | 1%[59 µM] | 33% | -5% | 79µM* | -18% | -10%
Cn1cc(C(=O)N/N=C/C2=C(N3CCOCC3)C(=C\c3ccccc3)/CC2)ccc1=O | -9%[59 µM] | 14% | -4% | -6% | -9% | -18%
O=C(OCC#CCSc1nnc(-c2ccc([N+](=O)[O-])cc2)o1)c1cccs1 | 32µM* | -25% | ? | 5% | -5% | ?
CN(C)CC[C@H](c1ccc(Br)cc1)c1ccccn1 | 15%[21.5 µM] | nt | nt | 27% | nt | nt
COc1cc(C2C(=O)N(C3CCCCCC3)CC(=O)N2CCc2ccccc2)ccc1OC(C)C (centres undefined) | -4%[59 µM] | 35% | -3% | nt | nt | -11%
CCSc1nc(C2CC2)cc(-c2cccs2)c1C#N | 131%[59 µM] | 162% | 213% | -10% | -19% | 291%
CCc1cccc(NC(=O)CSc2nnc(Cc3ccc(OC)cc3)c(=O)[nH]2)c1 | 50µM* | 6% | 9% | nt | -18% | 3%
Cc1ccc(CSCC(=O)N(CCC(C)C)c2c(N)n(Cc3ccccc3)c(=O)[nH]c2=O)cc1 | 4%[0.501 µM] | 30% | 6% | nt | -2% | 3%
SMILES | G9a block | HP1b binding inh | BAZ2B inh | Sfp inh | PLK1 PBD inh | JMJD2A Tudor
O=C(NN1C(=O)NC2(CCCCC2)C1=O)c1ccc(-c2ccc([N+](=O)[O-])cc2)o1 | 79µM* | 1% | -29% | 10% | -19% | -34%
CCOc1ccc(S(=O)(=O)Nc2cccc(-c3ccc(N4CCCC4)nn3)c2)cc1 | ? | ? | -7% | nt | nt | -23%
CCOC(=O)C1CCCN(Cc2cc(OC)c(O)c(OC)c2)C1 (centres undefined) | ? | -54% | ? | -4% | -8% | 2.2µM*
Cc1ccc(Cl)cc1NC(=O)Cn1nc(-c2cccs2)ccc1=O | -3% | 30% | -11% | -23% | -1% | -13%
CCOc1ccccc1CN1CCN(Cc2[nH]c3ccccc3c2C)CC1CCO (centres undefined) | 71µM* | -11% | -31% | 3% | -20% | ?
Cc1cc(NC(=O)c2cccc(S(=O)(=O)N3CCCCCC3)c2)n(-c2ccccn2)n1 | 12%[59 µM] | 19% | 15% | 7% | ? | ?
Cc1c(Cl)c(C(=O)NNC(=S)Nc2ccccc2)nn1C | 3.5µM* | 29% | 8% | 5% | -7% | -12%
CCOc1ccccc1C1CC(=O)Oc2c1c(=O)n(C)c1ccccc21 (centres undefined) | 8%[59 µM] | 25% | -15% | nt | nt | 5%
CNC(=O)C1(C(F)(F)F)CC(CCCO)CCCO1 (centres undefined) | nt | 17% | nt | -10% | nt | -12%
COc1ccccc1NC(=O)CSCc1cc(=O)c2c(C)cc(C)cc2[nH]1 | 0%[59 µM] | 33%[57 µM] | 3% | nt | nt | -6%
Cn1nnnc1SCCNCc1cccc2ccccc12 | 50µM* | 14% | 4% | 1% | -3% | -24%
O=S(=O)(CCc1ccncc1)c1ccc(Cl)cc1 | 35µM* | 7% | ? | 3% | -3% | -21%
COc1cc(/C=N\Nc2nncn2N)ccc1OC(C)=O | 71µM* | 41% | -15% | -25% | -7% | -8%
O=C(c1ccccc1Br)N1CCN(Cc2ccc3c(c2)OCO3)CC1 | 9% | 20% | -25% | 12% | 3% | -22%
CC(C)CC1NC(=O)N(CC(=O)N2CCN(S(=O)(=O)c3ccccc3)CC2)C1=O (centres undefined) | 2%[12.7 µM] | 35% | 1% | 18% | -7% | -17%
Cc1c(C(=O)NCc2cccnc2)sc2nc(-c3ccccc3)cn12 | -4% | 39% | -3% | -2% | -1% | -10%
CCOCCCNCc1ccc(OCc2ccccc2Cl)cc1 | 5%[59 µM] | 28% | 8% | 10% | 2% | -1%
O=C1CC(C(=O)Nc2cc(Cl)ccc2Cl)n2ncnc2N1 (centres undefined) | 10µM* | 55% | 5% | 17% | 4% | -5%
O=C(COC(=O)CNC(=O)c1ccccc1)Nc1nnc(-c2ccccc2)o1 | 45µM* | 51% | ? | nt | 0% | ?
O=[N+]([O-])/C(C(Cl)=C(Cl)Cl)=C(\Sc1ccccc1)N1CCCCC1 | 40µM* | -10% | ? | -15% | -27% | ?
O=C(Cn1ccnc1)c1ccc(O)c(O)c1 | ? | 15% | 56µM* | nt | -9% | 22µM*
